The source of these data is the emibetuzumab library of Makowski et al. (2022).

The labels stand for the following.
B1: VH:VL chains; a variant is named by its letters at X, in order (parent)
chain 1: QVQLVQSGAEVKKPGASVKVSCKASGYTFTDYXMHWVRQAPGQGLEWMGXVNPNXXXTTYNQKFEGRVTMTTDTSTSTAYMELRSLRSDDTAVYYCARXNXLDXWGQGTTVTVSS
chain 2: DIQMTQSPSSLSASVGDRVTITCSVSSSVSSIYLHWYQQKPGKAPKLLIYSTSNLASGVPSRFSGSGSGTDFTLTISSLQPEDFATYYCQVYSGYPLTFGGGTKVEIK

The other results are listed elsewhere or left out. The true hit rate is not given.

Variants of B1 are the subject of this assay. The assay is described as follows: yeast display scFab, FACS + sequencing. The settings on record: with MET. The procedure, abridged:
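Round-3 sorted and input populations from a heavy-chain CDR mutant scFab yeast library were deep sequenced in two replicates. Sorting used FACS on cells labelled for 3 h at room temperature with 1 nM HGFR-Fc and anti-Myc in PBSB with 1% milk, keeping the top 50% antigen-positive cells. Any sequence seen in both antigen-positive samples was called a binder, while one seen only in the input was called a non-binder.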
With VRAGADVD, the antigen binding call is “no binding”.
Then YTAGSDGV, with “no binding”.
In the case of VAGAGYGA, the antigen binding call is reported as “no binding”.
As for VKGRGYGA, the antigen binding call was “binds”.
Then VKGEGYGA, with “no binding”.
Consider YKGRGYGA, for which the antigen binding call is given as “binds”.
On to VRAKGAGY, for which the antigen binding call is “binds”.
For the variant VRRGDVGV, the antigen binding call is “no binding”.
Take VRKKGYVY: the antigen binding call was “no binding”.
Turning to VRRGDAGY, the antigen binding call is listed as “binds”.
As to VRRGDDVY, the antigen binding call is “no binding”.
As for VKAKDAGY, the antigen binding call was “no binding”.
On to VEGGGSSV, for which the antigen binding call is given as “no binding”.
Then DREEGDWA, with “no binding”; and VRGGDAVA, with “binds”; and VRGGDAVY chain 1 G44D, with “no binding”.
Take VRGRDAVS: the antigen binding call was “binds”.
As to VRGGDDGS, the antigen binding call is listed as “no binding”.
Take VRGGDAVS: the antigen binding call is recorded as “binds”.
VEGGGAAS: the antigen binding call is listed as “no binding”.
Turning to VAGGDAVA, the antigen binding call is on record as “no binding”.
With VRGGDAAS, the antigen binding call is recorded as “binds”.
For the variant VRGKAAVS, the antigen binding call was “no binding”.
For the variant VAGGDAAA, the antigen binding call is “no binding”.
As to DRGGDAVA, the antigen binding call is on record as “no binding”.
In the case of VRGRDDSA, the antigen binding call is on record as “no binding”.
For the variant DTGTGDWV, the antigen binding call is recorded as “no binding”.
Then SEEEGDAV, with “no binding”; and VKGAGDLA, with “no binding”; and VGGTDFVA, with “binds”.
The same measure for VGGTSDVA: “no binding”.
With VRRTDFVA, the antigen binding call was “no binding”.
On to VGGGADGA, for which the antigen binding call is “no binding”.
Turning to VKRRSSLA, the antigen binding call is reported as “binds”.
Turning to VKRATVLA, the antigen binding call was “no binding”.
Consider VRRRSSLA, for which the antigen binding call is given as “binds”.
VKRRSVGA: the antigen binding call is recorded as “no binding”.
As for YRRESSGY, the antigen binding call is given as “binds”.
Regarding YRRESSGV, the antigen binding call is recorded as “binds”.
Take YRREGSGV: the antigen binding call is “binds”.
Take DGERDYSD: the antigen binding call is listed as “no binding”.
In the case of FRERGSWV, the antigen binding call was “binds”.
As for YRERGAWV, the antigen binding call is “binds”.
Take DREEGSWV: the antigen binding call is given as “no binding”.
In the case of VRERGDWV, the antigen binding call is on record as “no binding”.
With VRERGSWV, the antigen binding call is recorded as “binds”.
YRERGSWV: the antigen binding call is on record as “binds”.
Turning to VEEEGSWV, the antigen binding call is given as “no binding”.
The same measure for VTGEDAGD: “no binding”; for YRGGGSVF: “binds”.
The same measure for YRGANSVF: “binds”.
On to YREEGDVF, for which the antigen binding call is “no binding”.
As to YRRGSSLF, the antigen binding call was “binds”.
Consider YRRGSSVF, for which the antigen binding call was “binds”.
On to VTGGDDSA, for which the antigen binding call is reported as “no binding”.
Take VAGTGSSA: the antigen binding call was “no binding”.
Turning to VGGGADGV, the antigen binding call is “no binding”.
Take VEGAASWV: the antigen binding call is on record as “no binding”.
Then AAGRAYGA, with “no binding”; and YRRGGSVF, with “binds”.
For the variant YRTGAAAD, the antigen binding call is listed as “binds”.
Then YRTGAASD, with “binds”.
As to DETGGSSD, the antigen binding call is “no binding”.
With YAGGTSSD, the antigen binding call is recorded as “no binding”.
YRGAASSD: the antigen binding call is on record as “binds”.
With YRRAADSD, the antigen binding call is on record as “no binding”.
With YRTGASSD, the antigen binding call is reported as “binds”.
On to SEARSSGY, for which the antigen binding call was “no binding”.
In the case of VTGEDSSD, the antigen binding call was “no binding”.
DRGGDVSD: the antigen binding call was “no binding”.
In the case of DRGGDDAD, the antigen binding call is reported as “no binding”.
On to FRGESSAD, for which the antigen binding call was “binds”.
The same measure for FRGGDSAD: “binds”; for FRGESSWD: “binds”; for VKGGNVGV: “no binding”.
Take SRRRGSAA: the antigen binding call is recorded as “binds”.
In the case of FRRRGAAA, the antigen binding call is on record as “binds”.
FRRRGSAA: the antigen binding call is on record as “binds”.
Take FRRRGAVA: the antigen binding call is given as “binds”.
Consider DRRRGSGA, for which the antigen binding call was “no binding”.
VETEGDGF: the antigen binding call is on record as “no binding”.
The same measure for VETGNSLV: “no binding”.
In the case of FRRGGAAA, the antigen binding call was “binds”.
With FKTKNYVV, the antigen binding call is reported as “no binding”.
For FKARGASV, the antigen binding call is “binds”.
The same measure for FKRRSASV: “no binding”; for FKGEGDGV: “no binding”; for FKARGALV: “binds”.
Then FKGEGSLV, with “no binding”; and FKKKDASV, with “binds”; and FKGEGYGV, with “no binding”.
SKTKSDAV: the antigen binding call is on record as “no binding”.
As to YKEGGAGD, the antigen binding call is “binds”.
With DKEGGAAD, the antigen binding call is listed as “no binding”.
Turning to DKEGGSLD, the antigen binding call was “no binding”.
Then YKEGGSGD, with “binds”.
On to YAEESAGD, for which the antigen binding call is listed as “no binding”.
DATGGDAD: the antigen binding call was “no binding”.
The same measure for DTKAASGV: “no binding”.
With VEAGDDVV, the antigen binding call is “no binding”.
Then DRAGDAGS, with “no binding”; and SRKKGDGS, with “no binding”.
As for YRRGSAGS, the antigen binding call was “binds”.
Turning to SRRGSASS, the antigen binding call is reported as “binds”.
As to SRRGGYVS, the antigen binding call is given as “no binding”.
Turning to YRRGSASS, the antigen binding call is on record as “binds”.
The same measure for YRRGDAGS: “binds”.
